Bioassay records: PubChem BioAssay, National Center for Advancing Translational Sciences (NCATS)
Nrf2 block: Nrf2 qHTS screen for inhibitors; A549 ARE-Fluc reporter, luciferase luminescence, 18-24 h; actives 2.1% (n = 360,000); Potency, µM (top dose mostly 46 µM), hits mostly inhibitors; note: nearly all actives have a fitted effect of over 60% in size
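Nrf2 activity is the BugLite luminescence, read 15 min after reagent at room temperature, following CellTiter-Fluor cytotoxicity readout (30 min, 37C). Compound titrations were applied for 18-24 h to 5000 A549 ARE_Fluc cells/well in 5% FBS OPTI-MEM.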
TrxR1 substrate: qHTS Assay for Substrates of Mammalian Selenoprotein Thioredoxin Reductase 1 (TrxR1): qHTS; Thioredoxin reductase 1, cytoplasmic (Rattus norvegicus), O89049; purified TrxR1 substrate turnover, NADPH consumption readout; Potency, µM (top dose mostly 114 µM); actives 0.01% (n = 390,000); AID 588456, 2011; note: nearly all actives have a fitted effect of over 50% in size
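Rat TrxR1, dispensed at 90 nM, was prereduced with 400 uM NADPH (final) for 5 min at ~22 deg C, then incubated with compound 15 min before 400 uM selenite. A first-read NADPH fluorescence drop versus no-compound background flagged substrates.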
TrxR1 inh: qHTS Assay for Inhibitors of Mammalian Selenoprotein Thioredoxin Reductase 1 (TrxR1): qHTS; Thioredoxin reductase 1, cytoplasmic (Rattus norvegicus), O89049; AID 588453, 2011; Potency, µM (doses to about 114 µM), most hits filed as inhibitors; actives 1% (n = 390,000); recombinant rTrxR1, NADPH fluorescence consumption, selenite substrate; note: nearly all actives have a fitted effect of over 65% in size
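Rat TrxR1 (90 nM in the dispensed reagent) was pre-reduced with 400 uM NADPH for 5 min at room temperature, then incubated with compound for 15 min. After 400 uM selenite was added, NADPH fluorescence (Ex 340/Em 450 nm) was followed for 8 min.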
GALK inh: qHTS Assay for Inhibitors of Human Galactokinase (GALK) | P51570 | Purified GALK, Kinase-Glo residual ATP luminescence | Potency, µM (titrated, usually from 57.5 µM), most hits filed as inhibitors | actives 0.007% (n = 270,000) | AID 1868, 2009
Target sequence (P51570 whole entry, looked up): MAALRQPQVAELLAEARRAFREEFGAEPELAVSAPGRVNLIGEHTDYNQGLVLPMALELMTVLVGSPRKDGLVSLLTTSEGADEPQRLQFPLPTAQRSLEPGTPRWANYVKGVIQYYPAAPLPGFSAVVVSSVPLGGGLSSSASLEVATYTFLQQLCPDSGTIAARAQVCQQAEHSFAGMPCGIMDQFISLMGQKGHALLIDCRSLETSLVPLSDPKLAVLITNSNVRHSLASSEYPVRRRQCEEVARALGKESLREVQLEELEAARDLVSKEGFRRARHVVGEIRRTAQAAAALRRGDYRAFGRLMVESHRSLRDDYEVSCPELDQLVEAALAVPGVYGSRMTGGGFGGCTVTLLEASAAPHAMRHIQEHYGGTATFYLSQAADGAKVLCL
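Luminescence from leftover ATP (Ultra-Glo luciferase/luciferin) served as read-out after a 1 h room-temperature reaction of 5 nM GALK with 35 uM ATP and 100 uM galactose.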
Nrf2 activator: qHTS of Nrf2 Activators; AREc32 ARE-luciferase reporter (MCF7-derived line), luminescence, 24 h; Potency, µM (doses to about 46.1 µM), usual class: activators; actives 0.31% (n = 410,000); note: nearly all actives have a fitted effect of over 65% in size
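Cells of the AREc32 ARE-luciferase line are plated in OPTI-MEM containing 5% FBS and left overnight at 37 deg C. Compounds are pinned in, incubation continues 24 hr, and firefly luciferase signal is then measured.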
A549 tox: Nrf2 qHTS screen for inhibitors: counterscreen for cytotoxicity; A549 ARE-Fluc cells, CellTiter-Fluor viability, 18-24 h; Potency, µM (top dose mostly 46 µM), most hits filed as inhibitors; actives 0.16% (n = 390,000); AID 504648, 2011
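Cytotoxicity counterscreen: CellTiter-Fluor fluorescence was measured in A549 ARE_Fluc cells after 18-24 h of compound exposure in a concentration series. The subsequent BugLite luminescent read reports ARE-luciferase activity.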
Hits are given with their value; 0 = inactive; ? = inconclusive; - = no result given; [ ] = dose if it differs, or a comment. Only some compounds are listed: those with a hit (about 3% of all), similar ones and a draw of the others. Calls come from the whole dose curve; as a rule, active = well fitted curve in the direction sought with a large enough effect; inconclusive = small, poorly fitted or top-dose-only effect, or another doubt; inactive = no such curve, though single readings can be large; an effect the other way counts as inactive or inconclusive.

SMILES	Nrf2 block	TrxR1 substrate	TrxR1 inh	GALK inh	Nrf2 activator	A549 tox
COc1ccc(CN(CCC(C)C)S(=O)(=O)c2ccccc2Br)cc1	0	0	0	-	0	0
CN(Cc1ccc(F)cc1)C(=O)c1cccc(S(=O)(=O)N2CCN(c3ccccc3)CC2)c1	23.1µM	0	0	-	0	0
O=C1C=C(N2CCOCC2)c2ccccc2C1=O	20.6µM	25.1µM	?	12.6µM	0	?
COc1ccc(NS(=O)(=O)c2cccc(C(=O)OCC(=O)N3CCN(c4ccc(OC)cc4)CC3)c2)cc1	21µM	0	0	-	0	0
Cc1nn2c(=O)cc(COC(=O)c3cccs3)nc2s1	?	0	0	-	0	0
Cn1c(C(=O)OCC(=O)NCc2ccco2)cc2sccc21	0	0	25µM	0	0	0
CCOCCc1nnc(NC(=O)C(=O)c2cc(C)n(-c3ccc(C)cc3C)c2C)s1	0	0	0	-	0	0
COC(=O)C1=C(C)NC(C)=C(C(=O)OCC(C)C)C1c1ccccc1[N+](=O)[O-] (stereo not given)	16µM	0	0	-	0	0
CN(C)S(=O)(=O)c1ccc(C(=O)/C=C/c2cccnc2)cc1	0	0	8.91µM	0	0	0
O=C(NCC(c1ccc2c(c1)OCO2)N1CCN(c2ccccc2)CC1)C(=O)Nc1ccc(F)cc1 (stereo not given)	-	0	0	-	0	0
CN(C)c1ccc(/C=C/c2cc[n+]([O-])cc2)cc1	-	-	-	0	-	-
Cc1nc([N+](=O)[O-])c(SCC(O)CCl)n1Cc1ccc(Cl)cc1 (stereo not given)	?	0	0	0	0	0
CC(=O)c1c(C)[nH]c(C(=O)Nc2cccc(C(F)(F)F)c2)c1C	21µM	0	0	0	0	?
Cc1ccccc1C(=O)OCc1cc(=O)n2c(C)csc2n1	?	0	0	-	0	0
N/C(=N\OC(=O)c1cccc(Cl)c1)c1cccnc1	?	0	0	0	?	0
Cc1ccc(NC(=O)Cn2c(=O)n(CC(=O)NCCc3ccccc3)c(=O)c3ccccc32)cc1	0	0	0	-	0	0
COc1ccc(C(=O)N2CCC(C(=O)c3ccc(F)cc3)CC2)cc1	0	0	0	0	0	0
Cc1cc(C)cc(NC(=O)C2CCN(S(=O)(=O)c3ccc4c(c3)oc(=O)n4C)CC2)c1	0	0	0	-	0	0
C=C1C(=O)OC2C=C(CO)CCC=C(CO)CC(OC(=O)C(C)C)C12 (stereo not given)	0	0[11.4 µM]	?	-	0	0
O=C(CSc1ncc2c(n1)-c1cc(Cl)ccc1N(Cc1ccccc1)S2(=O)=O)NCc1ccccc1	0	0	0	-	0	0
Cn1c(=O)n(C)c2cc([N+](=O)[O-])c(N3CCN(C(=O)c4cccc(Cl)c4)CC3)cc21	?	0	0	0	0	0
Cc1c(C(=O)NCc2ccccc2Cl)sc2ncnc(N(C)C3CCCCC3)c12	-	0	0	-	0	0
CCOc1ccc(C(=O)N2CCC(c3nc(-c4ccc(S(=O)(=O)N5CCCC5)cc4)no3)CC2)cc1	13µM	0	0	-	0	0
Cc1csc(Sc2ccc(C(=O)OCC(=O)Nc3ccc(OC(F)(F)F)cc3)cc2[N+](=O)[O-])n1	0	0	0	0	?	0
Cc1cc(C)c(Cn2cnc(-c3ccc([N+](=O)[O-])cc3)c2)c(C)c1	20.6µM	0	0	0	0	?
SMILES	Nrf2 block	TrxR1 substrate	TrxR1 inh	GALK inh	Nrf2 activator	A549 tox
CCSc1ccc2c(c1)N(CCCN1CCN(C)CC1)c1ccccc1S2	0	0	0	-	0	0
C=C(c1ccccc1)c1ccc(N(C)C)cc1	16.4µM	0	0	0	0	0
Cc1nn(C2CCS(=O)(=O)C2)c(Cl)c1/C=C/C(=O)OCC(=O)c1cc(C)n(-c2ccc(F)cc2)c1C (stereo not given)	20.6µM	0	0	0	0	0
COc1ccc(-c2ccc(C3C4C=CCC(C)C4C(=O)N3Cc3ccccc3)c(F)c2)cc1 (stereo not given)	?	0	0	-	-	0
COc1ccc(C2Nc3ccccc3C(=O)N2Cc2ccccc2)cc1COc1cccc(Cl)c1 (stereo not given)	0	-	-	-	-	0
CCSc1ncc(Cl)c(C(=O)Nc2ccc(S(=O)(=O)N3CCCCC3CC)cc2)n1 (stereo not given)	?	0	0	-	0	0
O=C(NCc1cccnc1)c1ccc(NC(=O)c2cccc([N+](=O)[O-])c2)cc1	4.61µM	0	0	0	0	0
O=C1C(SCCO)=C(SCCO)C(=O)c2ccccc21	25.9µM	10µM	15.8µM	-	0	?
N#Cc1c(NC(=O)c2cc(-n3cnnc3)ccc2Cl)sc2c1CCCC2	23.1µM	0	0[11.4 µM]	0	0	0
COc1ccc(CCNc2ncnc3nc[nH]c23)cc1	14.6µM	0	0	-	-	0
COc1ccc(/C=C2\CCC/C(=C\C=N\N(C)C)C2=O)cc1	0	0[11.4 µM]	0[11.4 µM]	0	14.1µM	0
CN(C)c1ccc(C(=S)N2CCN(S(=O)(=O)c3ccccc3)CC2)cc1	0	0	0	0	0	0
O=C(/C=C/c1cccnc1)/C=C/c1cccnc1	?	0	17.8µM	0	?	?
Cc1ccc(C(C)C)c(OCCn2cc(C(=O)c3ccco3)c3ccccc32)c1	?	0	0	-	0	0
O=C(c1cc(-c2cccc(Cl)c2)on1)N1CCCCCC1	?	0	0	0	0	0
CCCCC(=O)N1C/C=C\C(c2ccc(OC)cc2)N(Cc2ccc(F)cc2)C(=O)C1Cc1ccccc1 (stereo not given)	23.1µM	0	0	-	-	0
CCC1CCCCN1S(=O)(=O)c1ccc(NC(=O)c2ccncc2)cc1 (stereo not given)	8.2µM	0	0	0	0	0
CCN(CC)CCNC(=O)c1c2c(nc3ccccc13)C(=O)N(C1CCCCC1)C2	?	0	0	-	0	0
CC(=O)c1c(C)oc2ccc(N(C(C)=O)S(=O)(=O)c3cccc4cccnc34)cc12	18.4µM	0	0	0	0	0
COc1ccc(C2NC(Cc3ccccc3)(C(=O)O)C3C(=O)N(c4ccccc4OC)C(=O)C23)cc1 (stereo not given)	0	0	56µM	0	0	0
O=C(Nc1cc(C(F)(F)F)ccc1Cl)C(O)Cc1ccccc1 (stereo not given)	0	-	-	-	-	0
COc1ccccc1CNC(=O)c1ccc(N2CCCC2)c(NC(=O)NCc2ccc(C)cc2)c1	-	0	0	-	0	0
CC1(Cc2cc(Cl)ccc2C(F)(F)F)C(=O)Nc2cc(-c3ccccc3Cl)ccc21 (stereo not given)	-	-	-	-	0[9.22 µM]	-
COC(=O)c1sccc1NC(=O)c1ccccc1[N+](=O)[O-]	0	0	0	0	11µM	0
CN(CC(=O)Nc1cccc(Cl)c1)S(=O)(=O)c1ccc2c(c1)n(C)c(=O)c(=O)n2C	?	0	25.1µM	0	0	?
O=C(c1ccc2c(=O)n(Cc3ccco3)c(=S)[nH]c2c1)N1CCN(Cc2ccc3c(c2)OCO3)CC1	16µM	0	0	-	-	?
